# Test results published in PubChem BioAssay (EPA / NIEHS).
# Active and inactive are the calls of the source. The calls were made as follows: active = hit-call score of the fitted dose curve at least 0.9, where 1 is the maximum; inactive = score below 0.9.
# How the values were obtained:
# [1] = APR_HepG2_CellCycleArrest_24hr: Apredica 24-hour HepG2 Assay for Cell Cycle Arrest (AID 2282905); settings: imaging, actives raise or lower the signal;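 also: cell cycle arrest scored as ratio of 2N to 4N nuclear DNA content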
# In short: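 After 24 h exposure at 0.39–200 uM in 0.5% DMSO, fixed cells received Hoechst 33342 staining. Imaging quantified per-nucleus DNA content; gain or loss fitted against DMSO controls.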
# [2] = APR_HepG2_NuclearSize_24hr: Apredica 24-hour HepG2 Assay for Nuclear Size (AID 2282907); settings: high-content imaging, actives raise or lower the signal
# In short: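 Nuclear size from Hoechst 33342-stained, formaldehyde-fixed HepG2 nuclei imaged by high-content microscopy, after 24 h dosing at ten concentrations from 0.39 to 200 uM in 0.5% DMSO; gain or loss relative to DMSO baseline.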
# [3] = APR_HepG2_CellLoss_24hr: Apredica 24-hour HepG2 Assay for Cell Loss (AID 2282908); settings: high-content imaging;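 as to AC50: fit in both directions so a hit may be cell loss or gain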
# In short: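 Nuclei stained with Hoechst 33342 after formaldehyde fixation (3.7%) were imaged at 20x to count cells. Exposure lasted 24 hr, at ten concentrations from 0.39 to 200 uM in duplicate, with 0.5% v/v DMSO. Fit bidirectional, relative to DMSO.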
# [4] = APR_HepG2_MicrotubuleCSK_24hr: Apredica 24-hour HepG2 Assay for Microtubule CSK Stabilty (AID 2282909); settings: HepG2 microtubule cytoskeleton imaging, actives raise or lower the signal
# In short: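 Fixed HepG2 cells were stained for alpha-tubulin and imaged after 24 hr exposure to ten concentrations spanning 0.39–200 uM in 0.5% DMSO. Signal change was fitted in both directions relative to DMSO; taxol was the positive control.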
# [5] = APR_HepG2_MitoticArrest_24hr: Apredica 24-hour HepG2 Assay for Mitotic Arrest (AID 2282910); settings: high-content imaging, actives raise or lower the signal
# In short: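 Treatment lasted 24 hr in the human HepG2 line at 0.39–200 uM, solvent held at 0.5% DMSO. Fixed cells were stained with Hoechst 33342 and anti-phospho-histone H3, imaged at 20x, and analysed by gain- or loss-of-signal fitting against DMSO.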
# [6] = APR_HepG2_MitoMembPot_24hr: Apredica 24-hour HepG2 Assay for Mitochondrial Membrane Potential (AID 2282911); settings: imaging, actives raise or lower the signal
# In short: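 Human hepatoma HepG2 cultures received ten compound concentrations up to 200 uM for 24 hr. Membrane-potential dye signal, captured by automated fluorescence microscopy, was scored for gain or loss against DMSO controls.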
# [7] = APR_HepG2_MitoMass_24hr: Apredica 24-hour HepG2 Assay for Mitochondrial Mass (AID 2282912); settings: high-content imaging, actives raise or lower the signal
# In short: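 Endpoint is MitoTracker Red CMXRos (250 nM, 30 min, pre-fixation) intensity from 20x high-content imaging, nuclei located by Hoechst. Human HepG2 cells received ten concentrations from 0.39 to 200 uM in 0.5% DMSO for 24 hr, duplicate wells. Bidirectional fit relative to DMSO.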
# [8] = APR_HepG2_p53Act_24hr: Apredica 24-hour HepG2 Assay for p53 Activation (AID 2282913); settings: high-content imaging, actives raise or lower the signal;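 also: p53 protein immunofluorescence averaged per cell in HepG2 with Hoechst nuclei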
# In short: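 Automated fluorescence imaging quantifies p53 immunostaining in HepG2 cells after a 24 hr exposure (0.39–200 uM, duplicate, 0.5% DMSO). Nuclei are located by Hoechst 33342 staining.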
# [9] = APR_HepG2_CellCycleArrest_72hr: Apredica 72-hour HepG2 Assay for Cell Cycle Arrest (AID 2282914); settings: high-content imaging, actives raise or lower the signal
# In short: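 Cell cycle arrest in HepG2 was scored from nuclear DNA content after 72 hr compound treatment (0.39–200 uM). Activity, either gain or loss, was fitted against the DMSO baseline.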
# [10] = APR_HepG2_CellLoss_72hr: Apredica 72-hour HepG2 Assay for Cell Loss (AID 2282915); settings: high-content imaging
# In short: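 HepG2 cells were exposed for 72 hr to compounds at 0.39–200 uM (ten concentrations, duplicate) in 0.5% v/v final DMSO. Nuclei were stained with Hoechst 33342 after 3.7% formaldehyde fixation, imaged at 20x, and counted; fits bidirectional versus DMSO.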
# [11] = APR_HepG2_P-H2AX_72hr: Apredica 72-hour HepG2 Assay for H2AX Phosphorylation (AID 2282916); settings: imaging, actives raise or lower the signal;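 also: phospho-histone H2A.x immunostain intensity per cell marking DNA damage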
# In short: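 Phospho-histone H2A.x immunofluorescence, multiplexed with Hoechst and c-Jun, quantified by high-content imaging. Compounds applied to HepG2 for 72 h across ten concentrations (0.39–200 uM, 0.5% DMSO), in duplicate; DMSO baseline.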
# [12] = APR_HepG2_MitoMembPot_72hr: Apredica 72-hour HepG2 Assay for Mitochondrial Membrane Potential (AID 2282917); settings: imaging, actives raise or lower the signal
# In short: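 HepG2 cells exposed 72 h to compounds at 0.39–200 uM (0.5% v/v DMSO, duplicates); MitoTracker Red CMXRos 250 nM loaded 30 min before 3.7% formaldehyde fixation, imaged by HCS fluorescence. Bidirectional fit versus DMSO.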
# [13] = APR_HepG2_MitoticArrest_72hr: Apredica 72-hour HepG2 Assay for Mitotic Arrest (AID 2282918); settings: high-content imaging, actives raise or lower the signal
# In short: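 Mitotic arrest in HepG2 is scored from phospho-histone H3 staining after 72 hr dosing across 0.39–200 uM, with DMSO at 0.5% v/v. Nuclei are identified by Hoechst 33342 and fluorescence intensity is quantified per cell.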
# [14] = APR_HepG2_MicrotubuleCSK_72hr: Apredica 72-hour HepG2 Assay for Microtubule CSK Stabilty (AID 2282919); settings: HepG2 microtubule cytoskeleton, high-content imaging, actives raise or lower the signal
# In short: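 Ten-point dosing (0.39–200 uM, 0.5% DMSO) of HepG2 for 72 hr, with taxol as the cytoskeletal positive control. The cells were formaldehyde-fixed and then stained with alpha-tubulin/Cy5 and Hoechst. Imaging at 20x used a −2 um Z offset for tubulin.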
# [15] = APR_HepG2_P-H2AX_24hr: Apredica 24-hour HepG2 Assay for H2AX Phosphorylation (AID 2282920); settings: high-content imaging, actives raise or lower the signal
# In short: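 Signal comes from a FITC-labeled secondary detecting phospho-histone H2A.x in fixed HepG2 cells, quantified by automated imaging at 20x. Dosing ran 24 hr across 0.39–200 uM with 0.5% v/v DMSO.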
# [16] = APR_HepG2_StressKinase_72hr: Apredica 72-hour HepG2 Assay for Stress Kinase (AID 2282921); settings: HepG2 stress kinase (phospho-c-Jun) imaging, actives raise or lower the signal
# In short: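 Stress kinase signal is phospho-c-Jun immunofluorescence (1:500 primary, Cy3 secondary) in fixed, permeabilized human HepG2 cells imaged at 20x. Exposure lasted 72 hr over ten concentrations from 0.39 to 200 uM, 0.5% DMSO, in duplicate. Bidirectional fit versus DMSO.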
# [17] = APR_HepG2_StressKinase_24hr: Apredica 24-hour HepG2 Assay for Stress Kinase (AID 2282922); settings: HepG2 stress kinase (phospho-c-Jun) imaging, actives raise or lower the signal
# In short: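 After 24 hr compound treatment (up to 200 uM, final DMSO 0.5% v/v), HepG2 cells are fixed and multiplex-labeled; phospho-c-Jun intensity is captured by high-content fluorescence imaging and analyzed relative to DMSO.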
# [18] = APR_HepG2_p53Act_72hr: Apredica 72-hour HepG2 Assay for p53 Activation (AID 2282923); settings: high-content imaging, actives raise or lower the signal;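 also: average cellular p53 protein immunofluorescence intensity in HepG2 cells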
# In short: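 After 72 h with compound (ten points, 0.39 to 200 uM, final DMSO 0.5% v/v), fixed HepG2 cells were labelled with sheep anti-p53 and Hoechst 33342 and imaged; gain or loss versus DMSO scored.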
# [19] = APR_HepG2_MitoMass_72hr: Apredica 72-hour HepG2 Assay for Mitochondrial Mass (AID 2282924); settings: high-content imaging, actives raise or lower the signal;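 also: MitoTracker Red CMXRos stain intensity per cell imaged as mitochondrial mass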
# In short: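 Steps: treat HepG2 72 hr (0.39–200 uM, duplicate wells); load MitoTracker Red CMXRos, 250 nM, 30 min; fix with 3.7% formaldehyde, permeabilise with 0.5% Triton X-100; capture images, nuclei via Hoechst 33342; fit bidirectionally against DMSO.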
# [20] = APR_HepG2_NuclearSize_72hr: Apredica 72-hour HepG2 Assay for Nuclear Size (AID 2282925); settings: high-content imaging, actives raise or lower the signal
# In short: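 Compounds (0.39–200 uM, final DMSO 0.5%) were applied to HepG2 for 72 hr. Cells were then formaldehyde-fixed, permeabilized and labelled with Hoechst 33342. Nuclear diameter was quantified from six images per well.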
compound,measurement,setting,value
CCCCCCC(CCCCCCCCCCC(=O)OCC(COC(C)=O)OC(C)=O)OC(C)=O (stereo not drawn),outcome,[1],inactive
same,outcome,[2],inactive
same,outcome,[3],inactive
same,outcome,[4],inactive
same,outcome,[5],inactive
same,outcome,[6],inactive
same,outcome,[7],inactive
same,outcome,[8],inactive
same,outcome,[9],inactive
same,outcome,[10],inactive
same,outcome,[11],inactive
same,outcome,[12],inactive
same,AC50,[13],39.8 µM (active)
same,outcome,[14],inactive
same,outcome,[15],inactive
same,outcome,[16],inactive
same,outcome,[17],inactive
same,outcome,[18],inactive
same,outcome,[19],inactive
CN(C)CCCN(C)CCCN(C)C,outcome,[1],inactive
same,outcome,[2],inactive
same,outcome,[3],inactive
same,outcome,[4],inactive
same,outcome,[5],inactive
same,outcome,[6],inactive
same,outcome,[7],inactive
same,outcome,[8],inactive
same,outcome,[9],inactive
same,outcome,[10],inactive
same,outcome,[11],inactive
same,outcome,[12],inactive
same,outcome,[13],inactive
same,outcome,[14],inactive
same,outcome,[15],inactive
same,outcome,[16],inactive
same,outcome,[17],inactive
same,outcome,[18],inactive
same,outcome,[19],inactive
same,outcome,[20],inactive
CC(C)(C)c1ccccc1,outcome,[1],inactive
same,outcome,[2],inactive
same,outcome,[3],inactive
same,outcome,[4],inactive
same,outcome,[5],inactive
same,outcome,[6],inactive
same,outcome,[7],inactive
same,outcome,[8],inactive
same,outcome,[9],inactive
same,outcome,[10],inactive
same,outcome,[11],inactive
same,outcome,[12],inactive
same,outcome,[13],inactive
same,outcome,[14],inactive
same,outcome,[15],inactive
same,outcome,[16],inactive
same,outcome,[17],inactive
same,outcome,[18],inactive
same,outcome,[19],inactive
C=CCCCCCCCCCCCC,AC50,[1],69.9 µM (active)
same,outcome,[2],inactive
same,AC50,[3],52.7 µM (active)
same,outcome,[4],inactive
same,outcome,[5],inactive
same,outcome,[6],inactive
same,outcome,[7],inactive
same,AC50,[8],99.4 µM (active)
same,outcome,[9],inactive
same,AC50,[10],87.6 µM (active)
same,AC50,[11],98.6 µM (active)
same,outcome,[12],inactive
same,outcome,[13],inactive
same,outcome,[14],inactive
same,AC50,[15],99 µM (active)
same,AC50,[16],98.5 µM (active)
same,AC50,[18],93.4 µM (active)
same,outcome,[19],inactive
CCc1cc(C2=C(C(=O)O)N(c3ccccc3C(F)(F)F)S(=O)(=O)c3ccccc32)cc2c1OCO2,outcome,[1],inactive
same,outcome,[2],inactive
same,outcome,[3],inactive
same,outcome,[4],inactive
same,outcome,[5],inactive
same,outcome,[6],inactive
same,outcome,[7],inactive
same,outcome,[8],inactive
same,outcome,[9],inactive
same,AC50,[10],95.5 µM (active)
same,outcome,[11],inactive
same,outcome,[12],inactive
same,outcome,[13],inactive
same,outcome,[14],inactive
same,outcome,[15],inactive
same,outcome,[16],inactive
same,outcome,[18],inactive
same,outcome,[19],inactive
same,outcome,[20],inactive
CN(C)C(=O)NC1(c2ccccc2)CCN(CC[C@@]2(c3ccc(F)c(F)c3)CN(C(=O)c3ccccc3)CCO2)CC1,outcome,[1],inactive
same,outcome,[2],inactive
same,outcome,[3],inactive
same,outcome,[4],inactive
same,AC50,[5],101 µM (active)
same,outcome,[6],inactive
same,AC50,[7],97.8 µM (active)
same,outcome,[8],inactive
same,outcome,[9],inactive
same,AC50,[10],111 µM (active)
same,AC50,[11],91.8 µM (active)
same,outcome,[12],inactive
same,AC50,[13],86 µM (active)
same,AC50,[14],82.9 µM (active)
same,outcome,[15],inactive
same,AC50,[16],104 µM (active)
same,outcome,[17],inactive
same,AC50,[18],97.7 µM (active)
same,outcome,[19],inactive
same,outcome,[20],inactive
Cc1ccc(C(C)(C)C)c(O)c1,outcome,[1],inactive
same,AC50,[2],112 µM (active)
same,AC50,[3],108 µM (active)
same,AC50,[4],113 µM (active)
same,AC50,[5],106 µM (active)
same,AC50,[6],122 µM (active)
same,AC50,[7],107 µM (active)
same,AC50,[8],110 µM (active)
same,AC50,[9],110 µM (active)
same,AC50,[10],145 µM (active)
same,AC50,[11],105 µM (active)
same,AC50,[12],111 µM (active)
same,AC50,[13],100 µM (active)
same,outcome,[14],inactive
same,AC50,[15],110 µM (active)
same,outcome,[16],inactive
same,outcome,[18],inactive
same,outcome,[19],inactive
